Measured values reported in PubChem BioAssay AID1159580 (chemical genetic matrix, 2015).
About 2,000 (36%) of roughly 5,500 compounds were called active. Another 18% or so got no clear call; they are omitted. Rule as the data show it: active = normalized growth mostly below about 0.91 (no sharp cut-off); inconclusive = no clear call, values can overlap the other calls; inactive = mostly above about 0.92. Some of the results follow.

Assay: chemical genetic growth profiling, strain panel (AID 1159580);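 also: tested at 20 µM; growth read once vehicle control cultures reached saturation at 30 °C; 1 = growth at the plate median or of vehicle wells; lower values mean less growth of the strain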
Settings: S. cerevisiae deletion strains, growth OD
[1] = locus YAR019C, strain CDC15, hits give low values
[2] = locus YBL105C, strain PKC1, hits give low values
[3] = locus YBR135W, strain CKS1, hits give low values
[4] = locus YBR136W, strain MEC1, hits give low values
[5] = locus YBR160W, strain CDC28, hits give low values
[6] = locus YDL017W, strain CDC7, hits give low values
[7] = locus YDL028C, strain MPS1, hits give low values
[8] = locus YDL101C, strain DUN1, hits give low values
[9] = locus YDL108W, strain KIN28, hits give low values
[10] = locus YDL132W, strain cdc53, hits give low values
[11] = locus YDL214C, strain PRR2, hits give low values
[12] = locus YDR052C, strain DBF4, hits give low values
[13] = locus YDR054C, strain cdc34, hits give low values
[14] = locus YDR226W, strain ADK1, hits give low values
[15] = locus YDR477W, strain SNF1, hits give low values
[16] = locus YER123W, strain YCK3, hits give low values
[17] = locus YER133W, strain GLC7, hits give low values
[18] = locus YFL009W, strain cdc4, hits give low values
[19] = locus YFL029C, strain CAK1, hits give low values
[20] = locus YFR003C, strain YPI1, hits give low values
[21] = locus YFR019W, strain FAB1, hits give low values
[22] = locus YFR028C, strain CDC14, hits give low values
[23] = locus YGR040W, strain KSS1, hits give low values
[24] = locus YGR052W, strain FMP48, hits give low values
[25] = locus YGR092W, strain DBF2, hits give low values
[26] = locus YHR030C, strain SLT2, hits give low values
[27] = locus YHR079C, strain IRE1, hits give low values
[28] = locus YHR082C, strain KSP1, hits give low values
[29] = locus YHR205W, strain SCH9, hits give low values
[30] = locus YIL147C, strain SLN1, hits give low values
[31] = locus YJL095W, strain BCK1, hits give low values
[32] = locus YJL128C, strain PBS2, hits give low values
[33] = locus YJL157C, strain FAR1, hits give low values
[34] = locus YJR016C, strain ILV3, hits give low values
[35] = locus YJR066W, strain TOR1 (second series), hits give low values
[36] = locus YJR066W, strain TOR1, hits give low values
[37] = locus YKL048C, strain ELM1, hits give low values
[38] = locus YKL067W, strain YNK1, hits give low values
[39] = locus YKL101W, strain HSL1, hits give low values
[40] = locus YKL193C, strain SDS22, hits give low values
[41] = locus YKL203C, strain TOR2, hits give low values
[42] = locus YLR113W, strain HOG1, hits give low values
[43] = locus YLR133W, strain CKI1, hits give low values
[44] = locus YLR403W, strain SFP1, hits give low values
[45] = locus YML070W, strain DAK1, hits give low values
[46] = locus YMR001C, strain CDC5, hits give low values
[47] = locus YMR205C, strain PFK2 (second series), hits give low values
[48] = locus YMR277W, strain FCP1, hits give low values
[49] = locus YNL006W, strain LST8, hits give low values
[50] = locus YNL020C, strain ARK1, hits give low values
[51] = locus YNL161W, strain CBK1, hits give low values
[52] = locus YNL183C, strain NPR1, hits give low values
[53] = locus YNL207W, strain RIO2, hits give low values
[54] = locus YNL222W, strain SSU72, hits give low values
[55] = locus YNL307C, strain MCK1 (second series), hits give low values
[56] = locus YOL078W, strain AVO1, hits give low values
[57] = locus YOL136C, strain PFK27, hits give low values
[58] = locus YOR061W, strain CKA2, hits give low values
[59] = locus YOR119C, strain RIO1, hits give low values
[60] = locus YOR231W, strain MKK1, hits give low values
[61] = locus YOR329C, strain SCD5, hits give low values
[62] = locus YPL031C, strain PHO85, hits give low values
[63] = locus YPL153C, strain RAD53, hits give low values
[64] = locus YPL204W, strain HRR25, hits give low values
[65] = locus YPL209C, strain IPL1, hits give low values
[66] = locus YPL256C, strain CLN2, hits give low values
[67] = locus YPR025C, strain CCL1, hits give low values
[68] = locus YPR106W, strain ISR1, hits give low values
[69] = locus YPR111W, strain DBF20, hits give low values
[70] = strain NNK1, hits give low values
[71] = strain TSCII, hits give low values

Measured: normalized growth

CC(C)(C)c1ccc(C(=O)NNC(=S)Nc2ccc(Cl)cc2)cc1
inactive: [1] 0.958 | [2] 0.978 | [3] 0.972 | [4] 0.974 | [5] 0.965 | [6] 0.983 | [7] 0.936 | [8] 0.978 | [9] 0.96 | [10] 0.971 | [11] 0.932 | [12] 0.986 | [13] 0.968 | [14] 0.954 | [15] 0.931 | [16] 0.895 | [17] 0.949 | [18] 0.937 | [19] 0.96 | [20] 0.98 | [21] 0.98 | [22] 0.957 | [23] 0.939 | [24] 0.974 | [25] 0.862 | [27] 0.916 | [28] 0.984 | [29] 0.904 | [30] 0.973 | [31] 0.898 | [32] 0.93 | [33] 0.953 | [34] 0.986 | [35] 0.845 | [36] 0.903 | [37] 0.996 | [38] 0.909 | [39] 0.91 | [40] 0.97 | [41] 1.01 | [42] 0.878 | [43] 0.938 | [44] 0.96 | [45] 0.921 | [46] 0.953 | [47] 0.933 | [48] 0.949 | [49] 0.981 | [50] 0.933 | [51] 0.986 | [52] 0.962 | [53] 0.971 | [54] 0.976 | [55] 0.896 | [56] 0.97 | [57] 0.919 | [58] 0.969 | [59] 0.964 | [60] 0.916 | [61] 0.983 | [62] 0.927 | [63] 0.873 | [64] 0.907 | [65] 0.968 | [67] 0.979 | [68] 0.984 | [69] 0.927 | [70] 0.997 | [71] 0.974
active: [26] 0.731 | [66] 0.839

O=C(NNC(=S)Nc1ccc(Cl)cc1)c1ncc(C(F)(F)F)cc1Cl
inactive: [1] 0.968 | [2] 0.99 | [3] 0.992 | [4] 0.985 | [5] 0.994 | [6] 0.989 | [7] 0.988 | [8] 0.985 | [9] 0.986 | [10] 0.966 | [11] 0.956 | [12] 0.991 | [13] 0.961 | [14] 0.982 | [15] 0.935 | [16] 0.863 | [17] 0.94 | [18] 0.975 | [19] 0.973 | [20] 0.991 | [21] 1 | [22] 0.984 | [23] 0.929 | [24] 0.942 | [25] 0.755 | [26] 0.901 | [27] 0.768 | [28] 1.08 | [29] 0.981 | [30] 0.972 | [31] 0.791 | [32] 0.971 | [33] 0.912 | [34] 0.974 | [35] 0.885 | [36] 1.01 | [37] 0.986 | [38] 0.95 | [39] 0.926 | [40] 0.984 | [41] 1.01 | [42] 0.886 | [43] 0.932 | [44] 0.91 | [45] 0.93 | [46] 0.986 | [47] 0.956 | [48] 0.966 | [49] 0.991 | [50] 0.929 | [51] 0.981 | [52] 0.854 | [53] 0.973 | [54] 0.979 | [55] 0.912 | [56] 0.972 | [57] 0.939 | [58] 0.925 | [59] 0.962 | [60] 0.843 | [61] 0.99 | [62] 0.901 | [63] 0.882 | [64] 0.86 | [65] 0.992 | [66] 0.875 | [67] 0.98 | [68] 0.987 | [69] 0.987 | [70] 0.995 | [71] 0.968

S=C(Nc1ccc(Cl)cc1)Nc1ccc(Cl)cc1
active: [12] 0.894 | [26] 0.662 | [42] 0.717 | [66] 0.819
inactive: [1] 0.912 | [2] 0.915 | [3] 0.938 | [4] 0.928 | [5] 0.926 | [6] 0.921 | [7] 0.935 | [8] 0.96 | [9] 0.933 | [10] 0.927 | [11] 0.855 | [13] 0.912 | [14] 0.95 | [15] 0.861 | [16] 0.791 | [17] 0.828 | [18] 0.925 | [19] 0.92 | [20] 0.922 | [21] 0.864 | [22] 0.915 | [23] 0.847 | [24] 0.811 | [25] 0.703 | [27] 0.807 | [28] 0.902 | [29] 0.881 | [30] 0.926 | [31] 0.814 | [32] 0.903 | [33] 0.827 | [34] 0.922 | [35] 0.83 | [36] 0.772 | [37] 0.944 | [38] 0.853 | [39] 0.888 | [40] 0.926 | [41] 0.871 | [43] 0.839 | [44] 0.835 | [45] 0.825 | [46] 0.922 | [47] 0.871 | [48] 0.918 | [49] 0.937 | [50] 0.837 | [51] 0.918 | [52] 0.779 | [53] 0.893 | [54] 0.936 | [55] 0.783 | [56] 0.921 | [57] 0.848 | [58] 0.808 | [59] 0.878 | [60] 0.836 | [61] 0.923 | [62] 0.82 | [63] 0.845 | [64] 0.778 | [65] 0.923 | [67] 0.932 | [68] 0.931 | [69] 0.931 | [70] 0.932 | [71] 0.906
